Pf growth 96h = P. falciparum growth inhibition at 96 hours; P. falciparum luciferase reporter growth, 96 h; Potency, µM (series often up to 28.7 µM), actives largely listed as inhibitors; hit rate 6.9% among 320,000
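96 h incubation, 37 C, 5% CO2, of luciferase-reporter P. falciparum-infected RBCs (2% hematocrit, 0.05% parasitemia final) with test compounds; endpoint luminescence.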
NS1 inh = blocks influenza NS1 protein function | Potency, µM (doses to about 46.1 µM) | hit rate 0.4% among 270,000; calls by dose curve; also: actives are rising curves; nearly all actives have a fitted effect of over 50% in size
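OD600 was taken as the measure of yeast growth restored by compound in an NS1-expressing S. cerevisiae strain. Cells had been washed out of glucose medium and diluted 1:100 into galactose -URA medium, pH 6.0.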
Vaccinia Venus = inhibitors of vaccinia virus (Venus reporter). Potency, µM (titrated, usually from 36.5 µM), hits mostly inhibitors. Vaccinia virus Venus reporter expression, fluorescence. hit rate 0.46% among 330,000. AID 720580; calls by dose curve; tested in A549 cells; also: nearly all actives have a fitted effect of over 30% in size
HCV inhibitor = HCV inhibition; Huh7.5.1 HCVcc-Cre infection, luciferase reporter, 44 h; Potency, µM (series often up to 41.8 µM), usual class: inhibitors; hit rate 3.4% among 340,000
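Reporter virus HCVcc-Cre (~0.5 moi) infects cells exposed to compound; seeding density 1,000 cells/well with 4 h settling beforehand. Luminescence, 15 sec read, taken 44 h post-infection following a 15 min RT substrate incubation.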
Vaccinia mCherry = vaccinia inhibition (mCherry reporter); Vaccinia virus mCherry reporter infection, fluorescence; hit rate 0.63% among 310,000; AID 720579; Potency, µM (highest dose often 36.5 µM), usual class: inhibitors; calls by dose curve; tested in A549 cells; also: nearly all actives have a fitted effect of over 35% in size
Pf growth 48h = P. falciparum growth inhibition at 48 hours (one generation). P. falciparum luciferase growth in erythrocytes, 48 h. Potency, µM (highest dose often 28.7 µM), usual class: inhibitors. hit rate 5.9% among 310,000
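Here the parasites carry a stable luciferase gene and grow inside erythrocytes in Albumax-based RPMI medium with compound for one erythrocytic cycle. Activity is scored as loss of luminescent signal.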
Each line names hits and unclear results; the compound was inactive in the other large screens; ! = repeats disagree. Only some compounds are listed: those with a hit (about 11% of all), similar ones and a draw of the others. Unless noted, calls follow the shape of the dose curve; as a rule, active = well fitted inhibition curve with a large enough effect; inconclusive = small, poorly fitted or top-dose-only effect, or another doubt; inactive = no such curve, though single readings can be large or run the other way.

C=CCN(c1ccc(Cl)cc1)S(=O)(=O)c1cccc(C(=O)O)c1	Pf growth 96h inconclusive, Pf growth 48h inconclusive (no result: NS1 inh)
CC(C)N(C(=O)[C@H]1C[C@H](CC(=O)NCC23CC4CC(CC(C4)C2)C3)C(=O)N2CCc3c([nH]c4ccc(Cl)cc34)[C@]12C)C(C)C	Vaccinia Venus 13µM, HCV inhibitor 16µM, Vaccinia mCherry inconclusive (no result: Pf growth 96h, NS1 inh, Pf growth 48h)
Cc1cc(C)c(C#N)c(Oc2ccc(O)cc2)n1	Pf growth 96h 5.2µM, HCV inhibitor inconclusive
O=c1oc2c(O)cccc2cc1-c1nc2ccccc2[nH]1	none
CC(C)CN(C(=O)COC(=O)C12CC3CC(CC(Cl)(C3)C1)C2)c1c(N)n(Cc2ccccc2)c(=O)[nH]c1=O	Pf growth 96h inconclusive, Pf growth 48h 4.7µM (no result: NS1 inh)
CC(=O)Nc1ccc(-c2csc(N/N=C\c3ccncc3)n2)cc1	Pf growth 96h inconclusive, HCV inhibitor inconclusive, Pf growth 48h inconclusive
COC(=O)c1ccc(OCC(O)CN(CC(C)C)CC(C)C)cc1 (stereo not given)	Pf growth 96h inconclusive, Pf growth 48h 13.1µM (no result: Vaccinia mCherry)
CCCN(Cc1nnc(-c2ccccc2Cl)o1)C(=O)c1oc2ccccc2c1C	Pf growth 96h 9.28µM, HCV inhibitor inconclusive, Pf growth 48h 9.28µM (no result: NS1 inh)
OCCc1c[nH]c2cc(F)ccc12	none
CCCn1c(=N)c(C(=O)NCc2cccnc2)cc2c(=O)n3ccccc3nc21	none (no result: Pf growth 96h, NS1 inh, HCV inhibitor, Pf growth 48h)
COc1ccc(-c2ccccc2)cc1NC(=O)c1ccncc1	none (no result: Pf growth 96h, NS1 inh, Pf growth 48h)
CCCc1cc(=O)[nH]c(Nc2ccc(C(=O)O)cc2)n1	none (no result: Pf growth 96h, NS1 inh, HCV inhibitor, Pf growth 48h)
Cn1cnnc1SCc1ccccc1	none (no result: Pf growth 48h)
CCN(CC)CCn1c(=N)n(CCO)c2ccccc21	Pf growth 96h inconclusive
COc1ccc(-c2oc3ccc(-c4cc(OC)c(OC)c(OC)c4)cc3c2C(=O)c2ccc(OC)nc2)cc1	Pf growth 96h inconclusive, Pf growth 48h inconclusive
CN(Cc1ccccc1)C(=C(Cl)Cl)C(=C1NCCN1)[N+](=O)[O-]	none (no result: NS1 inh)
CCOc1ccc(S(=O)(=O)N(C)C)cc1-c1nc2c(C(C)(C)C)nn(C)c2c(=O)[nH]1	Pf growth 96h inconclusive
C=CCOC(=O)COc1cc(C)cc2oc(=O)c3c(c12)CCC3	none (no result: Vaccinia Venus, Vaccinia mCherry)
COc1ccc(C#Cc2ccc3c(=O)c4ccccc4n(C)c3c2)cc1	Pf growth 96h 8.3µM, Vaccinia Venus inconclusive
Cc1ccc(N2C(=O)c3n[nH]c(C)c3C2c2ccc(Cl)cc2)cc1 (stereo not given)	none (no result: Pf growth 96h, NS1 inh, HCV inhibitor, Pf growth 48h)
COc1ccc(/C=N\NC(=O)c2ccccc2Cl)cc1COc1c(F)c(F)c(F)c(F)c1F	Vaccinia Venus inconclusive, HCV inhibitor 2.2µM, Vaccinia mCherry inconclusive
CCN1C(=O)[C@@H]2[C@@H](c3ccc(-c4ccc5c(c4)OCO5)c(OC)c3)N3CCC[C@@]3(C(=O)OC)[C@@H]2C1=O	Pf growth 96h inconclusive, Pf growth 48h inconclusive (no result: NS1 inh)
CCOC(=O)c1c(C)[nH]c(C)c1-c1ccccc1OC	Vaccinia Venus inconclusive (no result: Vaccinia mCherry)
Clc1ccc(-c2nnc3sc(-c4ccc(Br)o4)nn23)cc1	Pf growth 96h inconclusive, HCV inhibitor inconclusive, Pf growth 48h inconclusive
O=C(N1CCCC1)C12CC3CC(CC(C3)C1)C2	Pf growth 48h 12µM
O=C(NC1CCCCC1)C(c1ccnc2ccccc12)n1c(=O)c(-c2cc3ccccc3[nH]2)nc2ccccc21 (stereo not given)	none (no result: Pf growth 96h, NS1 inh, HCV inhibitor, Pf growth 48h)
CC1=C(c2ccc(C)c(C)c2)S(=O)(=O)N=C1N1CCC(C(=O)NC(C)c2ccccc2)CC1 (stereo not given)	none (no result: Pf growth 96h, NS1 inh, HCV inhibitor, Pf growth 48h)
O=[N+]([O-])c1ccc(-c2csc(Nc3ccccc3)[n+]2Cc2ccccc2)cc1	Pf growth 96h inconclusive, Pf growth 48h 5.2µM
CC(=O)n1cc([C@@H]2C=C(C(=O)N3CCOCC3)O[C@H](OCc3ccc(CO)cc3)C2)c2ccccc21	Pf growth 96h inconclusive, Pf growth 48h inconclusive
COc1cccc(OC)c1-c1cc(CCCc2cc(-c3c(OC)cccc3OC)nc3ccccc23)c2ccccc2n1	Vaccinia Venus inconclusive, Vaccinia mCherry 10µM (no result: Pf growth 96h, NS1 inh, HCV inhibitor, Pf growth 48h)
Fc1cnc(N/N=C/c2ccc(-c3ccc(Br)cc3)o2)nc1N1CCOCC1	Pf growth 96h 5.9µM, Pf growth 48h inconclusive
COc1ccc(C(=O)Nc2ccc(OCc3cc(=O)n4ccsc4n3)cc2)cc1OC	none (no result: Pf growth 96h, NS1 inh, HCV inhibitor, Pf growth 48h)
COc1cc2c(cc1OC)C(C(=O)Nc1ccccc1N1CCN(C)CC1)C1c3ccccc3CCN1C2=O (stereo not given)	Pf growth 48h inconclusive (no result: NS1 inh)
COc1ccc(OC)c(C(=O)NC2CC(C)(C)Cc3c2cnn3-c2ccccc2)c1 (stereo not given)	HCV inhibitor 13µM, Pf growth 48h inconclusive (no result: Vaccinia Venus, Vaccinia mCherry)
O=C(/C=C/c1ccccc1)N1CCC(Cc2ccccc2)CC1	Pf growth 96h 8.3µM, Pf growth 48h inconclusive
COc1ccc(C(=O)C2CCN(C(=O)c3ccc(OC)cc3)CC2)cc1	Pf growth 96h inconclusive, Vaccinia Venus inconclusive, HCV inhibitor 7.9µM, Pf growth 48h inconclusive
CCCn1c(N2CCN(CC(=O)c3c(C)n(C)c4ccc(OC)cc34)CC2)nc2c1c(=O)[nH]c(=O)n2C	Pf growth 96h 2.08µM, Vaccinia Venus inconclusive, Pf growth 48h inconclusive
COc1cccc(NC(=O)C2CCCN(S(=O)(=O)c3c(C)nn(C)c3C)C2)c1 (stereo not given)	none (no result: Pf growth 96h, NS1 inh, HCV inhibitor, Pf growth 48h)
COc1ccc(OCCCC(=O)NC(C)c2ccccc2)cc1 (stereo not given)	Pf growth 96h 9.3µM (no result: Pf growth 48h)
O=C(Nc1ccc(N2CCN(Cc3ccccc3)CC2)cc1)c1ncn[nH]1	Pf growth 48h 5.86µM (no result: Pf growth 96h, Vaccinia Venus, Vaccinia mCherry)
c1ccc(OCCn2c(COc3ccccc3)nc3ccccc32)cc1	none (no result: Pf growth 96h, NS1 inh, HCV inhibitor, Pf growth 48h)
Cc1csc(NC(=O)c2ccc(OCC3CCCO3)cc2)n1 (stereo not given)	HCV inhibitor 11.2µM (no result: NS1 inh)
CSc1nc2nccc(-c3ccc4c(c3)OCO4)n2n1	Pf growth 96h inconclusive, Pf growth 48h inconclusive (no result: NS1 inh)
CCCCn1c(NS(=O)(=O)c2ccc(C)cc2)c(S(=O)(=O)c2ccccc2)c2nc3ccccc3nc21	Pf growth 96h 4.15µM, HCV inhibitor inconclusive, Pf growth 48h inconclusive
COc1cccc2nc3cc(C)c(C)cc3nc12	HCV inhibitor inconclusive, Vaccinia mCherry inconclusive

High-throughput results (PubChem BioAssay)
